Values joined by “and” are separate entries in the source; they are usually repeats but may differ in a detail not shown here. Identical values can stand only once. Records with an inconclusive call do not appear. A call without a number means that no potency is given here. A structure can be active in one record and inactive in another. Active and inactive are the calls of the source. Unless noted, calls come from the whole dose curve.
Test system: not listed separately
Test: qHTS assay to identify small molecule agonists of the endoplasmic reticulum stress response signaling pathway - cell viability counter screen (AID 1159517);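 note: HeLa cells carrying an ER stress response element beta-lactamase reporter; nearly all actives have a fitted effect of over 50% in size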
Settings: ESRE-bla HeLa viability, CellTiter-Glo luminescence, 5 h; series mostly up to 61 µM
Procedure, shortened: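 Counter-screen wells were identical to the reporter wells. Cells were plated at 1,500 per well and dosed for 5 hr, then read for luminescence 30 min after CellTiter-Glo addition.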

SMILES | outcome
C=C(C)C(=O)O[C@H]1C[C@@H]2CC[C@@]1(C)C2(C)C | inactive
O=S1(=O)CC=CC1 | inactive
Oc1cccc2ccccc12 | inactive
CC(=O)c1ccccc1 | inactive
C=C(C)C(=O)OCCOCCOCCOC(=O)C(=C)C | inactive
O=C(O)CCCCCCCCCCC(=O)O | inactive
O=c1[nH]c(=O)n([C@H]2CCCO2)cc1F | inactive
CC(C)c1ccc(S(=O)(=O)O)cc1 | inactive
O=[N+]([O-])c1ccc(/C=C/c2ccc([N+](=O)[O-])cc2S(=O)(=O)O)c(S(=O)(=O)O)c1 | inactive
O=C=NCCCCCCN=C=O | inactive
OCc1cccnc1 | inactive
COc1ccc2cc([C@H](C)C(=O)O)ccc2c1 | inactive
C[Si](O[Si](C)(C)C)O[Si](C)(C)C | inactive
C/C=C1/CC2C=CC1C2 (stereo not given) | inactive
CC1CCC2CC1C2(C)C (stereo not given) | inactive
O=C(CC(C(=O)OC1CCCCC1)S(=O)(=O)O)OC1CCCCC1 (stereo not given) | inactive
C[C@H]1C[C@H]2[C@@H]3CCC4=CC(=O)C=C[C@]4(C)[C@@]3(F)[C@@H](O)C[C@]2(C)[C@@]1(O)C(=O)CO | inactive
c1ccc2c(c1)ccc1ccccc12 | inactive
CCN(CC)CCCC(C)Nc1ccnc2cc(Cl)ccc12 (stereo not given) | inactive
CCCCCC/C(C=O)=C\c1ccccc1 | inactive

SMILES | outcome
C=C(C)C(=O)Nc1ccc(Cl)c(Cl)c1 | inactive
CCCCC(CC)COC(=O)C(C#N)=C(c1ccccc1)c1ccccc1 (stereo not given) | inactive
CCCCCCCCCCCCOCCO | inactive
OCCOCCOCCO | inactive
CN(C)CCCN | inactive
CCCCN(CCCC)CCCC | inactive
O=C(O)c1ccccc1C(c1ccc(O)cc1)c1ccc(O)cc1 | inactive
CCCCCC1=CCCC1=O | inactive
O=C(O)c1ccc2c(c1)C(=O)OC2=O | inactive
N[C@@H](Cc1cc(I)c(Oc2cc(I)c(O)c(I)c2)c(I)c1)C(=O)O | inactive
O=C(O)c1cc(O)c(O)c(O)c1 | inactive
c1c[nH]cn1 | inactive
c1ccc2scnc2c1 | inactive
CC(=O)Nc1ccccc1 | inactive
C#CCN(C)Cc1ccccc1 | inactive
CCCCCCCCCC | inactive
O=C(O)[C@H](O)[C@@H](O)[C@H](O)[C@H](O)CO | inactive
O=C(Oc1ccccc1)c1ccccc1 | inactive
CC(c1cc2ccccc2s1)N(O)C(N)=O (stereo not given) | inactive

Target: Nuclear receptor ROR-gamma (Homo sapiens) (UniProt P51449)
Test: qHTS assay to identify small molecule antagonists of the retinoid-related orphan receptor gamma (ROR-gamma) signaling pathway (AID 1159521; active = well fitted inhibition curve with a large enough effect in the repeat runs; note: nearly all actives have a fitted effect of over 50% in size; note: potency is the fitted concentration of half-maximal effect;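 for activity change, negative = inhibition: CHO cells with doxycycline inducible ROR-gamma driving an RORE luciferase reporter; top concentration of the series differs between compounds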)
Settings: Tet-on RORgamma CHO cells, RORE-luciferase, 16 h; series mostly up to 92.4 µM
Procedure, shortened: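 Screening format: cell-based luciferase reporter in CHO cells with doxycycline-inducible RORγ. Compound pre-exposure lasts 2 h, doxycycline is 1 uM final, induction runs 16 h at 37 C, and ONE-Glo luminescence is read.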

SMILES | Potency | activity change, negative = inhibition
O=S1(=O)CC=CC1 | inactive | –
C=C(C)C(=O)OCCOCCOCCOC(=O)C(=C)C | inactive | –
CC(C)c1ccc(S(=O)(=O)O)cc1 | inactive | –
O=[N+]([O-])c1ccc(/C=C/c2ccc([N+](=O)[O-])cc2S(=O)(=O)O)c(S(=O)(=O)O)c1 | inactive | –
O=C=NCCCCCCN=C=O | 26.7 µM (active) and inactive | –
C[Si](O[Si](C)(C)C)O[Si](C)(C)C | inactive | –
c1ccc2c(c1)ccc1ccccc12 | inactive | –
CCN(CC)CCCC(C)Nc1ccnc2cc(Cl)ccc12 (stereo not given) | – | 0.0918% [at 8.39 µM] (inactive) and -4.56% [at 19 µM] (inactive)
OCCOCCOCCO | inactive | –
O=C(O)c1ccccc1C(c1ccc(O)cc1)c1ccc(O)cc1 | inactive | –
O=C(O)c1cc(O)c(O)c(O)c1 | inactive | –
O=C(Oc1ccccc1)c1ccccc1 | inactive | –

Test system: not listed separately
Test: qHTS assay to identify small molecule agonists of the AP-1 signaling pathway - cell viability counter screen (AID 1159525); note: nearly all actives have a fitted effect of over 55% in size; note: potency is the fitted concentration of half-maximal effect
Settings: ME-180 (cervical carcinoma) AP-1-bla cells viability, ATP luminescence, 5 h; series mostly up to 76.8 µM
Procedure, shortened: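 AP-1-bla ME-180 cells in Opti-MEM with 0.5% dialyzed FBS, compound exposure 5 h at 37 C in 15-point titration. Viability read in the same wells as ATP content by CellTiter-Glo luminescence, normalised to tetra-n-octylammonium bromide and DMSO controls.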

SMILES | Potency | viability change, negative = cytotoxic
C=C(C)C(=O)O[C@H]1C[C@@H]2CC[C@@]1(C)C2(C)C | 4.87 µM (active) and inactive | –
O=S1(=O)CC=CC1 | inactive | –
Oc1cccc2ccccc12 | inactive | –
CC(=O)c1ccccc1 | inactive | –
C=C(C)C(=O)OCCOCCOCCOC(=O)C(=C)C | inactive | –
O=C(O)CCCCCCCCCCC(=O)O | inactive | –
O=c1[nH]c(=O)n([C@H]2CCCO2)cc1F | inactive | –
CC(C)c1ccc(S(=O)(=O)O)cc1 | inactive | –
O=[N+]([O-])c1ccc(/C=C/c2ccc([N+](=O)[O-])cc2S(=O)(=O)O)c(S(=O)(=O)O)c1 | inactive | –
O=C=NCCCCCCN=C=O | inactive | –
OCc1cccnc1 | inactive | –
COc1ccc2cc([C@H](C)C(=O)O)ccc2c1 | inactive | –
C[Si](O[Si](C)(C)C)O[Si](C)(C)C | inactive | –
C/C=C1/CC2C=CC1C2 (stereo not given) | inactive | –
CC1CCC2CC1C2(C)C (stereo not given) | inactive | –
O=C(CC(C(=O)OC1CCCCC1)S(=O)(=O)O)OC1CCCCC1 (stereo not given) | inactive | –
C[C@H]1C[C@H]2[C@@H]3CCC4=CC(=O)C=C[C@]4(C)[C@@]3(F)[C@@H](O)C[C@]2(C)[C@@]1(O)C(=O)CO | inactive | –
c1ccc2c(c1)ccc1ccccc12 | inactive | –
CCN(CC)CCCC(C)Nc1ccnc2cc(Cl)ccc12 (stereo not given) | – | 0.716% [at 6.97 µM] (inactive) and 1.22% [at 15.8 µM] (inactive)
CCCCCC/C(C=O)=C\c1ccccc1 | inactive | –

SMILES | Potency | viability change, negative = cytotoxic
C=C(C)C(=O)Nc1ccc(Cl)c(Cl)c1 | inactive | –
CCCCC(CC)COC(=O)C(C#N)=C(c1ccccc1)c1ccccc1 (stereo not given) | inactive | –
CCCCCCCCCCCCOCCO | inactive | –
OCCOCCOCCO | inactive | –
CN(C)CCCN | inactive | –
CCCCN(CCCC)CCCC | inactive | –
O=C(O)c1ccccc1C(c1ccc(O)cc1)c1ccc(O)cc1 | inactive | –
CCCCCC1=CCCC1=O | inactive | –
O=C(O)c1ccc2c(c1)C(=O)OC2=O | inactive | –
N[C@@H](Cc1cc(I)c(Oc2cc(I)c(O)c(I)c2)c(I)c1)C(=O)O | inactive | –
O=C(O)c1cc(O)c(O)c(O)c1 | inactive | –
c1c[nH]cn1 | inactive | –
c1ccc2scnc2c1 | inactive | –
CC(=O)Nc1ccccc1 | inactive | –
C#CCN(C)Cc1ccccc1 | inactive | –
CCCCCCCCCC | inactive | –
O=C(O)[C@H](O)[C@@H](O)[C@H](O)[C@H](O)CO | inactive | –
O=C(Oc1ccccc1)c1ccccc1 | inactive | –
CC(c1cc2ccccc2s1)N(O)C(N)=O (stereo not given) | inactive | –
